According to PubChem BioAssay (Tox21):
Results filed as inconclusive are left out. The source made the active and inactive calls. Calls follow the shape of the dose curve; as a rule, active = well fitted inhibition curve with a large enough effect in the repeat runs; inconclusive = weak or mixed curves; inactive = no such curve, though single readings can be large or run the other way.

assay: qHTS assay to identify small molecule antagonists of the thyroid receptor (TR) signaling pathway (AID 743065); details: GH3.TRE-Luc, T3-stimulated luciferase inhibition, 23.5 h; series mostly up to 70.3 µM; also: nearly all actives have a fitted effect of over 55% in size
Procedure, shortened: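 GH3.TRE-Luc rat pituitary cells (two TREs driving luciferase) were dosed with compound, then stimulated with 1 nM T3 (final) for 23.5 h at 37 C. ONE-Glo luminescence was the read-out, with CellTiter-Fluor fluorescence as the cytotoxicity counter-screen.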
Potency is read from the fitted curve at half-maximal effect.

Compound | Potency
COc1ccc(-c2noc(CC(=O)O)c2-c2ccc(OC)cc2)cc1 | inactive
O=C1CSC2(CCN(CCCN3c4ccccc4Sc4ccc(Cl)cc43)CC2)N1 | 10.6 µM (active)
O=C(OC1C[C@@H]2CC3C[C@H](C1)N2CC3=O)c1c[nH]c2ccccc12 (some centres not stated) | 29.8 µM (active)
Cn1c(O)c(N=NC(N)=S)c2ccccc21 | 29.8 µM (active)
CN1c2cc(O)c(N=NC(N)=O)cc2CC1S(=O)(=O)O (configuration not stated) | inactive
CSc1nc2cc(Oc3cccc(Cl)c3Cl)c(Cl)cc2[nH]1 | 8.41 µM (active)
CC(C)(C)NCC(O)c1ccc(O)c(CO)n1 (configuration not stated) | inactive
CCCCCCCCCCCCCCCCCCCCCC(=O)Nc1ccn([C@@H]2O[C@H](CO)[C@@H](O)[C@@H]2O)c(=O)n1 | 18.8 µM (active)
COc1ccc(CC2c3cc(OC)c(OC)cc3CC[N+]2(C)CCC(=O)OCCCCCOC(=O)CC[N+]2(C)CCc3cc(OC)c(OC)cc3C2Cc2ccc(OC)c(OC)c2)cc1OC (configuration not stated) | inactive
CO[C@H]1C[C@@H]2CC[C@@H](C)[C@@](O)(O2)C(=O)C(=O)N2CCCC[C@H]2C(=O)O[C@H]([C@H](C)C[C@@H]2CC[C@@H](OCCO)[C@H](OC)C2)CC(=O)[C@H](C)/C=C(\C)[C@@H](O)[C@@H](OC)C(=O)[C@H](C)C[C@H](C)/C=C/C=C/C=C/1C | 0.0027 µM (active)
CC#CCC(C)[C@H](O)/C=C/[C@@H]1[C@H]2c3cccc(CCCC(=O)O)c3O[C@H]2C[C@H]1O (some centres not stated) | inactive
CCCCCCC(=O)O[C@H]1CC[C@H]2[C@@H]3CCc4cc(O)ccc4[C@H]3CC[C@]12C | 21.1 µM (active)
CCC(=O)Oc1ccc2c(c1)CC[C@@H]1[C@@H]2CC[C@]2(C)[C@@H](OC(=O)CC)CC[C@@H]12 | inactive
CCCCC(C)(O)C/C=C/[C@H]1[C@H](O)CC(=O)[C@@H]1CCCCCCC(=O)OC (some centres not stated) | inactive
CN1CCN2c3ncccc3Cc3ccccc3C2C1 (configuration not stated) | 21.1 µM (active)
O=C(O)CN(CC(=O)O)CC1=CC2C(=CC1=O)Oc1cc(O)c(CN(CC(=O)O)CC(=O)O)cc1C21OC(=O)c2ccccc21 (configuration not stated) | inactive

Compound | Potency
C/C1=C2N=C(/C=C3N=C(/C(C)=C4\[N-]C(C(CC(N)=O)C4(C)CCC(=O)NCC(C)OP(=O)([O-])OC4C(CO)OC(n5cnc6cc(C)c(C)cc65)C4O)C4(C)N=C1C(CCC(N)=O)C4(C)CC(N)=O)C(CCC(N)=O)C\3(C)C)C(CCC(N)=O)C/2(C)CC(N)=O.[CH3-].[Co+3] (configuration not stated) | 11.9 µM (active)
CCC(=O)O[C@H]1CC[C@H]2[C@@H]3CCc4cc(O)ccc4[C@H]3CC[C@]12C | 26.6 µM (active)
CCOc1ccc(N=Nc2ccc(N)cc2N)cc1 | 10.6 µM (active)
CCCCCCCCCCCCCCCCCC(=O)OCC(C)O (configuration not stated) | inactive
O=P(O)(O)C(Sc1ccc(Cl)cc1)P(=O)(O)O | inactive
O=C(CCCN1CCC(n2c(=S)[nH]c3ccccc32)CC1)c1ccc(F)cc1 | 26.6 µM (active)
C/C1=C2N=C(/C=C3N=C(/C(C)=C4\[N-][C@@](C)([C@@H]5N=C1[C@](C)(CCC(=O)NCC(C)OP(=O)(O)O[C@H]1[C@@H](O)[C@@H](n6cnc7cc(C)c(C)cc76)O[C@@H]1CO)[C@H]5CC(N)=O)[C@@](C)(CC(N)=O)[C@@H]4CCC(N)=O)[C@@](C)(CC(N)=O)[C@@H]\3CCC(N)=O)C(C)(C)[C@@H]/2CCC(N)=O.CC(=O)O.[Co] (some centres not stated) | 11.9 µM (active)
C=C1CC[C@@H]2[C@](C)(CO)[C@H](O)CC[C@@]2(C)[C@@H]1C/C=C1/C(=O)OC[C@H]1O | 23.7 µM (active)
CC(=O)Nc1c(I)c(C(=O)O)c(I)c(N(C)C(C)=O)c1I | inactive
CC(=O)Oc1cccc(C(=O)O)c1OC(C)=O | inactive
CC(C)NCC(O)COc1ccccc1-n1cccc1 (configuration not stated) | inactive
CC(CC(c1ccccc1)c1ccccc1)NC(C)(C)C (configuration not stated) | 21.1 µM (active)
CCCCCCCCCCCCCCCCSCC(COC)COP(=O)([O-])OCC[N+](C)(C)C (configuration not stated) | 18.8 µM (active)
C=C1C(=O)O[C@H]2[C@H]1CC/C(C)=C\CC[C@@]1(C)O[C@@H]21 | 7.5 µM (active)
O=[n+]1ccn([O-])c2ccccc21 | inactive
CC(/C=C/C=C(\C)C(=O)O[C@@H]1O[C@H](CO[C@@H]2O[C@H](CO)[C@@H](O)[C@H](O)[C@H]2O)[C@@H](O)[C@H](O)[C@H]1O)=C\C=C\C=C(C)\C=C\C=C(/C)C(=O)O[C@@H]1O[C@H](CO[C@@H]2O[C@H](CO)[C@@H](O)[C@H](O)[C@H]2O)[C@@H](O)[C@H](O)[C@H]1O | inactive
